The values that follow come from PubChem BioAssay (NCI).

The panel holds about 79,000 compounds, 15% with a hit somewhere; the sample as a whole holds those more often. Active and inactive are the calls of the source. Cut-off read from the data, not from the text of the source: active = growth inhibition above about 70%; inactive = the rest.

A short description of the first assay: NCI Yeast Anticancer Drug Screen. Data for the mec2-1 strain (AID 157). The note with it: S. cerevisiae mec2-1 strain, at 11.0 µM, hits give high values. In outline: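 Using mec2-1 yeast: add compound, measure growth, express inhibition versus vehicle-treated cultures.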
For the compound `CNC(=O)OCc1c(COC(=O)NC)c(C)n(-c2ccc(Cl)c(Cl)c2)c1C`, the growth inhibition was -26% (inactive).

As to `COc1ccc2nc(N/N=C/c3sccc3C)cc(C)c2c1`, the growth inhibition is 12% (inactive).

On to `O=C(O)/C=C\C(=O)NNc1ccc(Br)cc1`, for which the growth inhibition was 99% (active).

As to `S=c1[nH]nc(Cc2ccccc2)c(=S)[nH]1`, the growth inhibition was 29% (inactive).

Turning to `CCN(CC)CCSc1c2ccccc2nc2cc(NCC(=O)Nc3ccccc3-c3ccccc3NC(=O)CNc3ccc4c(SCCN(CC)CC)c5ccccc5nc4c3)ccc12`, the growth inhibition was 16% (inactive).

Consider `Cc1ccc(N(C=O)c2c([N+](=O)[O-])cc([N+](=O)[O-])c3c2=[N+]([O-])CN=3)cc1`, for which the growth inhibition was 32% (inactive).

For the compound `COc1ccc(C(=O)OCCc2ccccc2)cc1`, the growth inhibition was -4% (inactive).

On to `COc1ccc(C(=O)NCCN(C)C)c2nc3ccccc3cc12`, for which the growth inhibition is 18% (inactive).

Regarding `NCC(O)CSCc1ccc(Cl)cc1` (centres undefined), the growth inhibition is -2% (inactive).

For the compound `CN(C)/N=N/c1nc[nH]c1C(N)=O`, the growth inhibition is 1% (inactive).

`O=c1[nH]c(=O)n(CCCO)cc1F`: the growth inhibition was -41% (inactive).

For `COc1ccc(/C(=N/O)c2ccccc2C2=Nc3ccccc3C(NCc3ccccc3)O2)cc1C` (centres undefined), the growth inhibition is 1% (inactive).

Turning to `CCCC(=O)OC(OC(=O)CCC)c1ccc([N+](=O)[O-])o1`, the growth inhibition was 2% (inactive).

On to `O=C(/C(=C/c1ccccc1)CBr)c1ccccc1`, for which the growth inhibition was 58% (inactive).

In the case of `O=C(Cc1ccccc1F)NC1=C(Cl)C(=O)c2ccccc2C1=O`, the growth inhibition is 46% (inactive).

On to `Cc1cccc(N2CCN(C(=O)/C(=C/c3ccccc3)NC(=O)c3ccccc3)CC2)c1`, for which the growth inhibition was 8% (inactive).

As for `c1cc(Nc2ccc3c(c2)OCO3)c2cc(C3CCCCC3)ccc2n1`, the growth inhibition is -4% (inactive).

As for `Cc1ccc2nc(N/N=C/c3ccc(C)s3)cc(C)c2c1`, the growth inhibition was -19% (inactive).

On to `COc1cc(NCCCCCNC(C)C)c2ncccc2c1Cl`, for which the growth inhibition was 3% (inactive).

Consider `COc1ccc2cc(CN3CCC(C4CCN(Cc5ccc6cc(OC)ccc6c5)CC4)CC3)ccc2c1`, for which the growth inhibition is -40% (inactive).

As for `CC(=O)O/N=C/c1c2ccccc2cc2ccccc12`, the growth inhibition is 7% (inactive).

With `CC[C@@]1(OC(=O)CN(C)C)C(=O)OCc2c1cc1n(c2=O)Cc2cc3ccccc3nc2-1`, the growth inhibition was 89% (active).

For the compound `CC1(C)CC(=O)C(C(CC(c2ccccc2)c2cc3c(cc2O)OCO3)C2=C(O)CC(C)(C)CC2=O)=C(O)C1` (centres undefined), the growth inhibition is 43% (inactive).

Turning to `CCCCCCC(CCl)c1sc(-c2csc(CCNC(=O)OC(C)(C)C)n2)nc1C(=O)OC` (centres undefined), the growth inhibition was 0% (inactive).

In the case of `CCOC(=O)C1=C(C)NC(C)=C(C(=O)OCC)C1c1cccc([N+](=O)[O-])c1`, the growth inhibition was -10% (inactive).

On to `Cc1ccc2c(/C=C/c3ccc(N(C)C)cc3)ccnc2c1C`, for which the growth inhibition is -42% (inactive).

With `O=C1C(Br)=CC(Br)(Br)C=C1Br`, the growth inhibition is 51% (inactive).

The assay is the same for the next values; noted with them: S. cerevisiae mec2-1 strain, at 33.0 µM, hits give high values.
As to `CNC(=O)OCc1c(COC(=O)NC)c(C)n(-c2ccc(Cl)c(Cl)c2)c1C`, the growth inhibition is 98% (active).

As to `COc1ccc2nc(N/N=C/c3sccc3C)cc(C)c2c1`, the growth inhibition was 96% (active).

For `O=C(O)/C=C\C(=O)NNc1ccc(Br)cc1`, the growth inhibition is 99% (active).

With `S=c1[nH]nc(Cc2ccccc2)c(=S)[nH]1`, the growth inhibition is 91% (active).

As for `CCN(CC)CCSc1c2ccccc2nc2cc(NCC(=O)Nc3ccccc3-c3ccccc3NC(=O)CNc3ccc4c(SCCN(CC)CC)c5ccccc5nc4c3)ccc12`, the growth inhibition was 91% (active).

With `Cc1ccc(N(C=O)c2c([N+](=O)[O-])cc([N+](=O)[O-])c3c2=[N+]([O-])CN=3)cc1`, the growth inhibition is 95% (active).

Take `COc1ccc(C(=O)OCCc2ccccc2)cc1`: the growth inhibition is -5% (inactive).

Consider `COc1ccc(C(=O)NCCN(C)C)c2nc3ccccc3cc12`, for which the growth inhibition was 30% (inactive).

As to `NCC(O)CSCc1ccc(Cl)cc1` (centres undefined), the growth inhibition is -2% (inactive).

With `CN(C)/N=N/c1nc[nH]c1C(N)=O`, the growth inhibition is 5% (inactive).

Turning to `O=c1[nH]c(=O)n(CCCO)cc1F`, the growth inhibition is -33% (inactive).

For `COc1ccc(/C(=N/O)c2ccccc2C2=Nc3ccccc3C(NCc3ccccc3)O2)cc1C` (centres undefined), the growth inhibition is 37% (inactive).

In the case of `CCCC(=O)OC(OC(=O)CCC)c1ccc([N+](=O)[O-])o1`, the growth inhibition is 5% (inactive).

Take `O=C(/C(=C/c1ccccc1)CBr)c1ccccc1`: the growth inhibition is 96% (active).

On to `O=C(Cc1ccccc1F)NC1=C(Cl)C(=O)c2ccccc2C1=O`, for which the growth inhibition is 55% (inactive).

For the compound `Cc1cccc(N2CCN(C(=O)/C(=C/c3ccccc3)NC(=O)c3ccccc3)CC2)c1`, the growth inhibition was 36% (inactive).

As to `c1cc(Nc2ccc3c(c2)OCO3)c2cc(C3CCCCC3)ccc2n1`, the growth inhibition was -2% (inactive).

`Cc1ccc2nc(N/N=C/c3ccc(C)s3)cc(C)c2c1`: the growth inhibition was 99% (active).

Take `COc1cc(NCCCCCNC(C)C)c2ncccc2c1Cl`: the growth inhibition was 4% (inactive).

As for `COc1ccc2cc(CN3CCC(C4CCN(Cc5ccc6cc(OC)ccc6c5)CC4)CC3)ccc2c1`, the growth inhibition is -31% (inactive).

For `CC(=O)O/N=C/c1c2ccccc2cc2ccccc12`, the growth inhibition is 20% (inactive).

As for `CC[C@@]1(OC(=O)CN(C)C)C(=O)OCc2c1cc1n(c2=O)Cc2cc3ccccc3nc2-1`, the growth inhibition is 94% (active).

In the case of `CC1(C)CC(=O)C(C(CC(c2ccccc2)c2cc3c(cc2O)OCO3)C2=C(O)CC(C)(C)CC2=O)=C(O)C1` (centres undefined), the growth inhibition was 84% (active).

Consider `CCCCCCC(CCl)c1sc(-c2csc(CCNC(=O)OC(C)(C)C)n2)nc1C(=O)OC` (centres undefined), for which the growth inhibition was 6% (inactive).

Turning to `CCOC(=O)C1=C(C)NC(C)=C(C(=O)OCC)C1c1cccc([N+](=O)[O-])c1`, the growth inhibition was 30% (inactive).

For `Cc1ccc2c(/C=C/c3ccc(N(C)C)cc3)ccnc2c1C`, the growth inhibition was -16% (inactive).

With `O=C1C(Br)=CC(Br)(Br)C=C1Br`, the growth inhibition was 99% (active).
